# From PubChem BioAssay AID651955 (The Scripps Research Institute Molecular Screening Center, 2012)
# About 40 (2%) of roughly 2,400 compounds were called active. Rule as the data show it: active = activation above about 37%; inactive = the rest. Not all results are given here.
# Target: Trace amine-associated receptor 1 (Homo sapiens) (UniProt Q96RJ0)
# Experiment: TAAR1 activation by candidate antagonists – cell-based, fluorescence, counter-screen for TAAR1 antagonist project (AID 651955);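 also: CHO cells stably expressing TAAR1 with calcium dye readout; 0% = DMSO vehicle and 100% = full agonist response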
# Settings: hTAAR1 cell line, agonist mode, at 3 µM, stronger effect = higher value
# Trace amine-associated receptor 1 (Homo sapiens), sequence (Q96RJ0 whole entry, looked up): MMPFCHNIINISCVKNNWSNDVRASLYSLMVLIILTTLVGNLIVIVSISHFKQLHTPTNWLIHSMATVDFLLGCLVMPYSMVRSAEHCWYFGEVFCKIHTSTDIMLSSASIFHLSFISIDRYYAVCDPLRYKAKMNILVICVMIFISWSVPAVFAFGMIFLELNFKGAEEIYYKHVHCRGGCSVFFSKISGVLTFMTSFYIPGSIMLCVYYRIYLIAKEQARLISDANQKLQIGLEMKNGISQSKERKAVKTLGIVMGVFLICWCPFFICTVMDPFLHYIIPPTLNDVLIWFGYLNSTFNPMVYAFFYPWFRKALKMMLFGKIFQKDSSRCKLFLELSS
row,Structure (SMILES),activation
1,CC(=O)c1ccccc1OCc1ccc(C(=O)c2ccccc2)cc1,6.46% (inactive)
2,COc1ccc2[nH]c(=O)c(CN(Cc3cccnc3)S(=O)(=O)c3ccccc3F)cc2c1,12.6% (inactive)
3,CCN1CCc2c(C#N)c(NCc3ccccc3)nc(NCCO)c2C1,8.1% (inactive)
4,CCOc1ccc(N2CC(C(=O)N/N=C/c3sccc3C)CC2=O)cc1 (configuration not stated),3.12% (inactive)
5,Cc1ccc(SCc2c(C(=O)N/N=C/c3cccnc3)nnn2-c2nonc2N)cc1,17.1% (inactive)
6,Oc1ccccc1N1CCN(c2ncnc3sc(-c4ccccc4)cc23)CC1,2.9% (inactive)
7,COc1ccc(C(=O)Oc2ccc(-c3nnco3)cc2)cc1S(=O)(=O)N1CCOCC1,11% (inactive)
8,CCNS(=O)(=O)c1ccc(CCC(=O)N2CCN(c3cc(Cl)ccc3C)CC2)cc1,17.4% (inactive)
9,Cc1ccc2c(c1)N(CC(=O)NCCc1ccc(Cl)cc1)C(=O)c1cccnc1O2,5.11% (inactive)
10,Cc1cccc(NC(=O)c2ccc(COc3ccccc3[N+](=O)[O-])o2)n1,1.12% (inactive)
11,CNC(=O)c1ccsc1NC(=O)c1ccc(S(=O)(=O)N2CCc3ccccc32)cc1,6.5% (inactive)
12,COc1cc(SC#N)ccc1N=Cc1c(C)[nH]n(-c2ccc(C)cc2)c1=O,1.06% (inactive)
13,C=CCc1cc(S(=O)(=O)c2ccc(O)c(CC=C)c2)ccc1O,9.65% (inactive)
14,COc1cc(/C=C2/C(=O)ON=C2C)ccc1OCc1ccccc1F,18.6% (inactive)
15,CCOc1ccc(NC(=O)N2CC=C(n3c(=O)[nH]c4ccccc43)CC2)cc1,6.44% (inactive)
16,CC(C)(C)OC(=O)NCCCCCNC(=O)c1nc[nH]c1C(=O)NCc1ccccc1,7.66% (inactive)
17,O=C(NCCN1C(=O)S/C(=C\c2cccnc2)C1=O)c1ccc(S(=O)(=O)N2CCCC2)cc1,6.63% (inactive)
18,CCc1ccc2c(c1)NC(=O)C2(C)Cc1ccc(OC(F)(F)F)cc1 (configuration not stated),25.6% (inactive)
19,N#Cc1cccc(NC(=O)COC(=O)c2ccccc2C(=O)c2ccc(Cl)c([N+](=O)[O-])c2)c1,3.29% (inactive)
20,COc1ccc(CCNC2=C(Cl)C(=O)N(Cc3ccccc3)C2=O)cc1OC,7.18% (inactive)
21,Cc1ccc2cccc(OCCCOc3ccccc3CO)c2n1,11.3% (inactive)
22,O=C(O)c1ccc(NC(=O)c2cn(-c3ccccc3)nc2-c2ccc(Cl)cc2)cc1,-1.05% (inactive)
23,COc1ccc(-c2cc(C(=O)N(C)Cc3ccc(OC)c(OC)c3OC)c3ccccc3n2)cc1OC,8.62% (inactive)
24,C=CCn1c(SCc2cccc(F)c2)nc2cc(C(=O)N3CCC(C(N)=O)CC3)ccc2c1=O,9% (inactive)
25,COC(=O)c1sccc1NC(=O)c1cc(OC)c(OC)c(OC)c1,6.39% (inactive)
26,O=C(NCCN1CCOCC1)c1ccc(/C=C2\Sc3ccccc3N(Cc3ccc(F)cc3)C2=O)cc1,12.4% (inactive)

row,Structure (SMILES),activation
1,COC(=O)[C@@]1(Sc2ccc(C)cc2)CC(=O)N(c2cccc(SC)c2)[C@@H]1c1ccccc1,9.64% (inactive)
2,C[C@H](NC(=O)c1nc[nH]c1C(=O)NCC(=O)OC(C)(C)C)C(=O)OCc1ccccc1,11.1% (inactive)
3,COc1ccc(CN(C)C(=O)c2cc(-c3ccc(C)cc3C)nc3ccccc23)c(OC)c1OC,12.2% (inactive)
4,CC(C)N(Cc1ccccc1)C(=O)COC(=O)c1ccccc1SCC(=O)N1CCCC1,10.5% (inactive)
5,CC(=O)N1CCN(C(=O)c2cc(-c3ccc(Cl)s3)nc3ccccc23)CC1,13% (inactive)
6,COc1ccc(Cl)cc1NC(=O)CCS(=O)(=O)c1cc2c(cc1C)NC(=O)CO2,7.53% (inactive)
7,COc1ccc(CC(=O)Nc2c(C(N)=O)oc3ccccc23)cc1,6.71% (inactive)
8,O=S1(=O)c2c(cccc2N2CCCCC2)O[C@H](COCc2ccccc2)CN1C1CC1,0.58% (inactive)
9,COc1ccc(C(=O)Nc2ccccc2C(=O)N/N=C/c2ccc(O)c(OC)c2)cc1,8.37% (inactive)
10,O=C(Nc1ccccc1-c1nnn(CC(=O)N2CCN(c3ccccc3)CC2)n1)c1cccs1,6.9% (inactive)
11,Cc1ccc(-n2c(C)cc(/C=N\NC(=O)CC(=O)NC(C)C)c2C)cc1,16.1% (inactive)
12,CSc1ncnc2c1ncn2CC(=O)C1CCC2C3CCC4=CC(=O)CCC4(C)C3CCC12C (configuration not stated),15.2% (inactive)
13,O=C(COC(=O)c1ccccc1SCC(=O)N1CCCC1)Nc1ccccc1OC(F)F,7.54% (inactive)
14,COC(=O)C1=C(C)N(Cc2ccc(F)cc2)C(=S)NC1c1cccc(Cl)c1 (configuration not stated),3.48% (inactive)
15,O=C(COC(=O)CCCSc1nc2ccccc2[nH]1)Nc1ccc(Oc2ccccc2)cc1,9.65% (inactive)
16,CC(=O)n1cc([C@H]2C=C(C(=O)N3CCOCC3)O[C@@H](OCc3ccc(CO)cc3)C2)c2ccccc21,9.37% (inactive)
17,COc1cc2ccccc2cc1C(=O)Nc1ccc(NC(=O)c2cccs2)cc1,7.6% (inactive)
18,Nc1nonc1-n1nnc(C(=O)N/N=C/c2c[nH]c3ccccc23)c1-c1ccccc1,2.36% (inactive)
19,CN(c1ccccc1)S(=O)(=O)c1cc(C(=O)Nc2nc3ccccc3[nH]2)ccc1Cl,4.12% (inactive)
20,OC(c1ccccc1)(c1ccccc1)C1CCN(CCCOc2ccc(-c3ccsc3)cc2)CC1,33.1% (inactive)
21,COc1ccc(NC(=O)C2CCCN(S(=O)(=O)c3cccc4cccnc34)C2)cc1OC (configuration not stated),5.06% (inactive)
22,CC(=O)Nc1ccc(NC(=O)COC(=O)C2CCC(C(C)(C)C)CC2)cc1 (configuration not stated),23.7% (inactive)
23,CC(=O)OCCN(CCCn1c(-c2ccncc2)nc2ccccc21)c1nc(-c2ccc(C)cc2)cs1,2.91% (inactive)
24,C=CCC[C@H](Cc1ccc(F)cc1)C(=O)OC[C@H](C)NC(=O)[C@H](CC=C)CC(=O)N(CCO)Cc1ccccc1,6.83% (inactive)
25,O=C(NCCN1CCOCC1)c1ccccc1N1C(=O)[C@@H]2Cc3c([nH]c4ccccc34)C(c3cccc(Cl)c3)N2C1=O (some centres not stated),5.75% (inactive)
26,COc1ccc(-c2nn(-c3ccccc3)cc2C(=O)Nc2nccs2)cc1OC,7.13% (inactive)
